# Screening results from PubChem.
# CCT chaperon mod: changes cytosolic chaperonin activity | purified chaperonin ATPase assay, HTRF ADP detection, 30 min | activity change, % (test concentration not listed), hits read low | 360,000 compounds, 0.3% hits | AID 651819; in the data active = activity change below about -30%
#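 Nucleotide hydrolysis assay: TRiC at 20–40 nM final (set by batch activity) with 10 uM ATP, 30 min at 37 °C, in presence of 76 uM compound. Detection by competitive ADP HTRF, 30 min ambient.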
# pAkt inh: blocks phosphorylation of Akt; Neuro2A IGF-stimulated pAkt S473 HTRF, 20 min; hits give low values; activity change, % for hits at 50 µM; 360,000 compounds, 0.32% hits; AID 651550; in the data active = activity change below about -80%; inconclusive = mostly about -51% to -80%
#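 Neuro2A cells in DMEM with 0.5% FBS, overnight at 37 deg C, given compound at single 50 µM final, then IGF (6 nM final) for 20 min at 37 deg C. Lysed; phospho-Akt Ser473 by HTRF after 24 h, 665/615 ratio.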
# Six1-Eya2 blk: Six1/Eya2 interaction inhibition. Q15475+O00167. AlphaScreen GST-Six1/His-Eya2 binding, biochemical; hits give low values. activity change, % (no concentration beside the values). 360,000 compounds, 0.56% hits
# Target sequence (O00167 whole entry, looked up): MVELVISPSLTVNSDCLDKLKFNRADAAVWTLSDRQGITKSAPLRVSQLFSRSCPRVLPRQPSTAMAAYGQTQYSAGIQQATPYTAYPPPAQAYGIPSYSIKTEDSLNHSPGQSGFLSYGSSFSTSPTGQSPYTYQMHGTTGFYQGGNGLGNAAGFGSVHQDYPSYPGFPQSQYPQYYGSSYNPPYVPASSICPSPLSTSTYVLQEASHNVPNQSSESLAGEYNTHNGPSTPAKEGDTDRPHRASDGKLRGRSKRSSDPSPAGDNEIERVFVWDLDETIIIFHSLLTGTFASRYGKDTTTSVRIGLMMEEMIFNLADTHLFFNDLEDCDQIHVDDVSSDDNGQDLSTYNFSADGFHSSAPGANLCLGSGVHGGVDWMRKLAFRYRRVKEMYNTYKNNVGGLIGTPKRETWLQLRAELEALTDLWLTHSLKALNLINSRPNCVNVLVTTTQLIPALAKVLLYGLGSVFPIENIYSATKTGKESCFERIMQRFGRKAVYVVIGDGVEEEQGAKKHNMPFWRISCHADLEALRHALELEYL
# Target sequence (Q15475 whole entry, looked up): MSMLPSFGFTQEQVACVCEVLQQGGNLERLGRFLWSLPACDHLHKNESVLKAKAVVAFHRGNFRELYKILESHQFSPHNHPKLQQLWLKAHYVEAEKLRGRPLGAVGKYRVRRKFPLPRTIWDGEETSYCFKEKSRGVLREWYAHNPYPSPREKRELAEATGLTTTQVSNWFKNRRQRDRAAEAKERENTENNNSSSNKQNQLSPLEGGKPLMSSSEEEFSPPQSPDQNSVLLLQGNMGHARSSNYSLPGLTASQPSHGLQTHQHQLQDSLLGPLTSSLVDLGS
#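 AlphaScreen luminescence read after one hour at 37 °C in darkness. Pin-transferred compounds met GST-Six1 and His-Eya2 protein (5X stock 250 nM/500 nM) plus glutathione donor and Ni-chelate acceptor beads (5X, 50 ug/mL).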
# CtBP-E1A inh: inhibitors of CtBP/E1A interaction; AlphaScreen GST-E1A/His-CtBP binding, 1536-well; hits give low values; activity change, % (no concentration beside the values); 340,000 compounds, 0.49% hits
#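 GST-E1A and His-tagged CtBP (125 nM each as 5X stock) were preincubated with pin-transferred compound for 2 h at 37 °C in the dark, then glutathione donor and nickel acceptor beads were added for 1 h before AlphaScreen reading.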
# The depositor's hits bear a star; i = inactive; ? = inconclusive; nt = not tested or not shown. An excerpt weighted towards active compounds, which were near 1.3% of everything screened. Cut-off read from the data, not from the text of the source, unless noted: active = activity change below about -65%; inconclusive = mostly about -30% to -63%; inactive = weaker than that. % is set by controls: 0 for no effect and ±100 for the full control effect.
SMILES,CCT chaperon mod,pAkt inh,Six1-Eya2 blk,CtBP-E1A inh
O=C(c1cccc([N+](=O)[O-])c1)c1ccc2[nH]c(=O)[nH]c2c1,0.5,i,-7.8,-2.7
O=S(=O)(NCc1cccnc1)c1ccc(Cl)c2ccccc12,-1.0,i,-2.2,4.1
CCOC(=O)N1CCN(S(=O)(=O)c2ccc(OC)c(C(=O)N3CCCCC3)c2)CC1,0.8,i,15.0,22.5
Cc1ccc(C(C)C)cc1S(=O)(=O)NCc1ccccn1,0.1,i,-0.6,nt
Cc1ccc(OCCCC(=O)Nc2nncs2)cc1,0.6,i,-2.0,-3.9
O=c1cc(C(F)(F)F)nc(-n2[nH]c3c(c2=O)CCCC3)[nH]1,-2.0,i,-84.6*,-87.5*
Cc1ccc(-n2c(SCC(=O)Nc3cc(C)on3)nc3ccccc3c2=O)cc1,-0.9,-84.9%*,1.0,-3.3
C=CCNC(=O)c1ccccc1NC(=O)c1ccc(Cl)c(S(=O)(=O)Nc2ccccc2)c1,0.5,-88.4%*,-0.3,-6.4
O=C(N/N=C/c1c(Cl)nc2ccccn2c1=O)c1cccnc1,-0.8,i,-68.8*,-14.0
CN(C)CCNCc1ccc(OC2CCCC2)cc1,-2.7,-113.7%*,3.0,-0.3
O=C(N/N=C/C(Br)=C/c1ccccc1)c1cnccn1,3.0,i,-81.6*,?
CCN(CC(=O)Nc1c(F)cccc1F)C(=O)c1ccc2c(c1)OCO2,1.0,i,8.4,nt
CCN(c1ccccc1)S(=O)(=O)c1ccc(Cl)c(NC(=O)CN2C(=O)NC3(CCCC3)C2=O)c1,1.1,i,3.0,nt
CC(Oc1ccc(Cl)cc1)C(=O)N1CCN(C(=O)c2ccco2)CC1 (stereo not given),0.0,i,-0.8,-11.2
O=C(CCS(=O)(=O)c1ccc(Br)cc1)N1CCN(Cc2ccccc2)CC1,1.8,-109.3%*,0.0,-3.1
COc1ccccc1OCC(=O)N/N=C/c1cccc2cccnc12,0.4,i,-74.4*,-86.1*
CC(=O)Nc1ccc(C(=O)CSc2ncn(-c3ccccc3)n2)cc1,-0.4,-119.9%*,0.3,3.8
CCC(=O)N1CCc2cc(Br)cc(S(=O)(=O)NCCN3CCCC3)c21,2.0,i,-5.4,-4.3
CSC(=S)NN=C(C)c1cccc(C)n1,0.3,i,-91.2*,-92.5*
O=C(CNC(=O)COc1ccccc1)NCc1cccnc1,-41.4*,i,-1.3,10.4
Cc1c(NC(=S)N/N=C/c2ccc([N+](=O)[O-])cc2O)c(=O)n(-c2ccccc2)n1C,-0.3,i,-83.9*,-93.2*
Cc1cc2nc(-c3ccc(SCC(=O)N4CCN(C(=O)c5ccco5)CC4)nc3)[nH]c2cc1C,3.4,-94.2%*,-10.2,-1.0
CCOc1ccc(NC(=O)N2CCC(C(=O)c3ccc(F)cc3)CC2)cc1,-2.0,i,-0.6,-3.0
Cc1ccc(-n2cc3c(-c4cccc(Br)c4)nnc(C)c3n2)cc1,-4.7,-102.5%*,-10.4,?
COc1cc(/C=N\NC(=O)c2ccc(Cn3nc([N+](=O)[O-])c(Cl)c3C)o2)ccc1O,-1.6,i,-83.0*,-84.3*
SMILES,CCT chaperon mod,pAkt inh,Six1-Eya2 blk,CtBP-E1A inh
CCCCC1NC(C(=O)O)CS1 (stereo not given),-2.4,i,-0.9,-3.5
Fc1cccc(Cl)c1CNCc1cccnc1,1.1,i,8.7,7.1
O=[N+]([O-])c1ccc(/C=N/NC2=NS(=O)(=O)c3ccccc32)cc1,-1.5,i,1.4,-4.9
CCN(Cc1ccc(Cl)s1)C(=O)c1cccc(OCc2c(C)noc2C)c1,-0.3,i,2.6,5.0
Cc1nnc(N/N=C/c2ccccc2O)n1N,-0.5,i,-78.5*,-87.3*
CCCCC(=O)N(CCOC)c1nnc(-c2ccc(OC)cc2)s1,-1.0,-103.4%*,4.7,13.2
O=C(N/N=C/c1cccnc1)c1cccc(Cl)c1,-2.2,i,-6.7,1.6
O=c1[nH]cnc2nn(-c3ccccc3)nc12,-2.5,i,?,-65.4*
Cc1cc(C)cc(C(O)c2ncc(-c3cccc(C(F)(F)F)c3)[nH]2)c1 (stereo not given),-2.6,i,-16.5,-6.0
CN(CC(=O)Nc1ccccc1Br)C(=O)CCCSc1nc2ccccc2[nH]1,1.9,i,-3.3,4.5
Cc1ccc(CNC(=O)CCS(=O)(=O)c2ccc(Br)cc2)cc1,2.5,i,?,18.2
O=C(COc1ccc2c(c1)OCO2)Nc1ccc2c(c1)oc1ccccc12,-4.4,-96.1%*,-19.8,4.3
Cc1ccc(NC(=O)CC2CS(=O)(=O)CC2CC(=O)Nc2ccc(C)c(C)c2)cc1C (stereo not given),0.1,-121.2%*,1.0,8.8
CC(C)N(C)c1ncnc2c1ncn2[C@H]1CN(Cc2ccc(Cl)cc2)C[C@@H](CO)O1,-0.6,i,17.8,22.9
CCCCNC(=O)C1(C)CCN1C(=O)c1ccc2sccc2c1 (stereo not given),-2.5,i,3.7,6.5
O=C(CSc1ccc(-c2ccccn2)nn1)NC1CCCCC1,-2.5,i,-89.9*,-72.1*
C=CCc1c(C)nc2c(C)cccc2c1SC(=N)N,-2.3,i,0.6,4.2
O=C(CSc1cccc2cccnc12)Nc1cccc(S(=O)(=O)N2CCOCC2)c1,1.3,i,-0.1,1.7
Cc1n[nH]c(=O)nc1N/N=C/c1ccco1,1.6,i,-68.0*,?
Cc1cccc(C(=S)N2CCOCC2)n1,-1.3,i,-2.3,1.2
COc1ccc(CC(=O)NCc2cccs2)cc1OC,-3.0,i,-4.9,-2.0
COc1ccccc1OCc1ccc(C(=O)OCC2CCCO2)o1 (stereo not given),-3.0,-119.1%*,?,-2.7
CC1=Nn2c(nnc2-c2ccco2)SC1,0.5,-102.4%*,-2.9,-3.1
CN(C)c1ccccc1C(=O)N1CCC(n2nccc2NC(=O)C2CC2)CC1,2.8,i,2.4,7.7
Cc1[nH]n(-c2ccccc2)c(=O)c1/C=N/NC(=O)COc1ccccc1[N+](=O)[O-],-2.1,i,-78.8*,-87.7*
SMILES,CCT chaperon mod,pAkt inh,Six1-Eya2 blk,CtBP-E1A inh
CN1CCC(=O)N(CCOc2ccccc2)CC1,-0.6,i,-83.5*,-85.6*
CC(C)N(C(=O)[C@H]1C[C@H](CC(=O)NC(C)(C)C)C(=O)N2CCc3c([nH]c4cc(-c5ccco5)ccc34)[C@]12C)C(C)C,-41.5*,i,-19.9,-14.3
CNc1cccc2c1C(=O)c1ccccc1C2=O,-0.9,i,-87.5*,-2.6
O=[N+]([O-])c1ccc(O)c(-c2nn[nH]n2)c1,-0.2,i,-92.0*,-94.1*
CC1Cc2ccccc2N1C(=O)CN1C(=O)CN(C)C(=O)c2ccccc21 (stereo not given),-34.7*,i,1.6,-1.1
CCOC(=O)C(NCc1ccccn1)(NC(=O)c1cccnc1)C(F)(F)F (stereo not given),-2.1,i,-82.6*,-0.2
Cc1ccccc1NC(=O)Cc1nc(COC(=O)CSc2ccc(F)cc2)cs1,-58.2*,i,7.3,3.5
